HT1080-NT tox – kills 2HG-producing HT-1080-NT fibrosarcoma cells | HT-1080-NT fibrosarcoma viability, CellTiter-Glo ATP luminescence, 48 h | actives 1.6% (n = 360,000) | Potency, µM (top dose mostly 46.1 µM), inactives show top-dose activity, negative = less viability, usual class: cytotoxic;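 further: NT is the 2HG producing partner of a matched IDH1 knockdown line; potency means the concentration at half of the fitted maximal effect; 0% = DMSO-treated cells and -100% = media-only wells without cells; nearly all actives have a fitted effect of over 55% in size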
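Viability by CellTiter-Glo luminescence after 48 h compound exposure at 37C of HT-1080-NT cells (750/well, RPMI, 5% FBS). % activity scaled between DMSO wells and medium-only wells, then curve-fitted and categorized by curve class.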
TDP1 cell CPT – growth inhibition of DT40 Tdp1-/-;hTDP1 cells with camptothecin (screen for TDP1 inhibitors) | Potency, µM (doses to about 46.2 µM), inactives show top-dose activity change, negative = growth inhibition, hits mostly inhibitors | chicken DT40 Tdp1-/-;hTDP1 cells + 20 nM CPT, ATP luminescence, 48 h | actives 12% (n = 420,000); further: potency means the concentration at half of the fitted maximal effect; nearly all actives have a fitted effect of over 55% in size
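Chicken DT40 Tdp1-/- cells stably complemented with human TDP1 were seeded at 400 cells/well in medium containing 20 nM camptothecin, exposed to pin-transferred compounds, and grown at 37 °C for at least 48 hr. Viability was read as ATP luminescence.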
HT1080 IDH1KD tx – kills HT-1080 cells with IDH1 knockdown | Potency, µM (doses to about 46.1 µM), without a hit: top-dose activity, negative = toxicity, most hits filed as cytotoxic | HT-1080 IDH1 knockdown viability, ATP luminescence, 48 h | actives 2% (n = 360,000);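 further: potency means the concentration at half of the fitted maximal effect; 0% = DMSO wells and -100% = cell-free medium wells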
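Cytotoxicity counter-line: IDH1KD HT-1080, 48 h, CellTiter-Glo. Curves classed by r2, magnitude and activity.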
IL-1B inflam inh – inflammasome signaling inhibition, IL-1 beta readout. actives 4.7% (n = 360,000). activity change, % at 57.5 µM. THP-1 LPS/ATP IL-1B secretion, AlphaLISA, 16 h; hits give low values; in the data active means activity change below about -50%; inconclusive means mostly about -30% to -49%
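Secreted IL-1B measured by AlphaLISA bead assay after 16 h compound exposure of THP-1 cells; compounds (final up to 57.5 uM) added 1 h before LPS (250 ng/mL) and ATP (1.25 mM) stimulation; lower signal means less secretion.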
DT40 TDP1 no CPT – qHTS for Inhibitors of human tyrosyl-DNA phosphodiesterase 1 (TDP1): qHTS in cells in absence of CPT | DT40 Tdp1-/- hTDP1 cells, no CPT, ATP luminescence, 48 h | Potency, µM (series often up to 46.2 µM), inactives show top-dose activity change, negative = growth inhibition, usual class: inhibitors | actives 15% (n = 420,000) | AID 686978, 2013; further: potency means the concentration at half of the fitted maximal effect; nearly all actives have a fitted effect of over 55% in size
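Compound effects on proliferation are scored in DT40 Tdp1-/-;hTDP1 cells in the absence of CPT. ATP levels (CellTiter-Glo luminescence) are recorded after a ≥48 hr, 37 °C incubation.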
An asterisk follows results filed as active; u = inconclusive; x = no result shown; ! = not active in a repeat; [ ] = dose if it differs, or a comment. Hits are enriched below; roughly 19% of the tested compounds scored in any of these assays. Unless noted, the call rests on the fitted dose curve; in most records, active means well fitted curve in the direction sought with a large enough effect; inconclusive means small, poorly fitted or top-dose-only effect, or another doubt; inactive means no such curve, though single readings can be large; an effect the other way counts as inactive or inconclusive. Unless noted, on the % scale 0 is the no-effect control and ±100 the full control effect.

SMILES	HT1080-NT tox	TDP1 cell CPT	HT1080 IDH1KD tx	IL-1B inflam inh	DT40 TDP1 no CPT
Cc1cccc(C)c1NC(=O)C(C)N1CCCCC1 (stereo not given)	11%	-1%	7%	13	5%
CC(C)c1ccccc1OCCCCCNCCO	u	u	11%[9.24 µM]	-54*	u
CCOc1ccc(NC(=O)c2cccc3ccccc23)cc1	-4%	12µM*	-20%	-2	8.2µM*
CC(=O)N[C@@H](CCC(=O)O)C(=O)O	x	11%	x	x	-4%
O=C(NCCc1ccncc1)C12CC3CC(CC(C3)C1)C2	-3%	u	-1%	6	u
Cc1cc(NC(=O)Nc2cccc([N+](=O)[O-])c2)no1	12%	6%	4%	-6	-1%
CCOc1[nH]c(/N=C/c2ccco2)c(C#N)c1C#N	-2%	21µM*	-1%	3	u
O=C(NCCOc1ccccc1)c1ccc2c(c1)S(=O)(=O)c1cc(Cl)ccc1C2=O	-3%	u	0%	-1	u
COc1ccccc1CNC(=O)N1CCN(c2ccccc2C)CC1	0%	-20%	-14%	10	u
COc1cc(OC)c(NC(=O)c2sc3ncn(CC(=O)N4CCOCC4)c(=O)c3c2C)cc1Cl	7%	1%	3%	-3	14%
O[C@H]1CN(CC2CCCCC2)[C@@H](c2ccc(Cl)cc2)C[C@@H]1n1cc(-c2ccc(F)cc2)nn1	8%	u	8%	-11	21µM*
CCCCNC(=O)c1ccccc1C(=O)NCCCC	u	29µM*	-12%	31	29µM*
CCOCCc1nn2c(=O)cc(COC(=O)c3ccccc3NC(=O)c3ccccc3F)nc2s1	x	-5%	x	x	-29%
O=C(COc1cccc2c1CCNC2=O)Nc1cccc(F)c1	-5%	u	-10%	13	u
Cc1cc(C)n(-c2nc(N(c3ccccc3)c3ccccc3)nc(-n3nc(C)cc3C)n2)n1	5%	18µM*	2%	-84*	13µM*
COc1ccc(Cl)cc1C(=O)NC(=S)Nc1cc(-c2nc3ccccc3[nH]2)ccc1C	-8%	u	u	-2	15µM*
O=C1C2C3c4ccccc4C(c4ccccc43)C2C(=O)N1Cc1ccccn1 (stereo not given)	3%	23µM*	2%	19	23µM*
Cc1nc(NC(=O)CSC2=NCCS2)sc1C(=O)N(C)C	-29%	u	-6%	-21	1%
COc1cccc(N2CCN(C(=O)C3CCN(C(=O)Nc4ccccc4)CC3)CC2)c1	7%	-11%	-5%	1	-3%
CCC1(C)Cc2ccccc2-c2nc3n(c(=O)c21)CCS3 (stereo not given)	2%	u	4%	-12	8.2µM*
Fc1ccccc1CNC(=S)Nc1cccc(C(F)(F)F)c1	-13%	u	-3%	-98*	23µM*
O=C1c2ccccc2-c2onc3ccc(NCCCn4ccnc4)c1c23	u	15µM*	u	-97*	u
COCCN(C(=O)CCC(=O)Nc1cc(C)on1)C(C(=O)NC1CCCC1)c1ccc(C)cc1 (stereo not given)	-7%	u	-6%	-19	0.33µM*
CC(N)c1csc(Nc2ccc(C(=O)NCCCO)cn2)n1 (stereo not given)	u	-14%	16%	30	-11%
O=C(c1ccc(-n2cncn2)c([N+](=O)[O-])c1)N1CCN(S(=O)(=O)c2ccccc2F)CC1	-3%	-13%	-13%	11	u
SMILES	HT1080-NT tox	TDP1 cell CPT	HT1080 IDH1KD tx	IL-1B inflam inh	DT40 TDP1 no CPT
COc1ccccc1-c1cc(C(=O)NCc2ccccc2)c2c(-c3ccc(C)cc3)[nH]nc2n1	x	23µM*	x	x	u
CC(C)C(=O)NC(C)C(c1cccs1)N1CCN(c2ccccc2)CC1 (stereo not given)	14%	u	10%	0	21µM*
COc1ccc(CN2CCC3(CC2)c2ccccc2[C@@H](NC(=O)c2ccsc2)[C@@H]3OC)cc1O	x	u	x	x	-17%
Cc1ccc(-c2nc3ccccn3c2Nc2ccccc2C)o1	-12%	u	-4%	x	16µM*
Cc1ccc2cc(CCNS(=O)(=O)c3ccc(F)cc3)c(=O)[nH]c2c1	12%	21µM*	6%	-3	18µM*
CO[C@@H]1CN(C)C(=O)c2cc(NC(=O)NC3CCCCC3)ccc2OC[C@@H](C)N(CC2CCOCC2)C[C@@H]1C	15%	u	22%	0	u
COc1cc(OC)cc(C(=O)Nc2ccc3c(c2)CCCN3C(=O)c2cccs2)c1	u	18µM*	u	-16	23µM*!
CCc1ccc(C(=O)COC(=O)C2CCN(c3ccc(C(F)(F)F)cn3)CC2)cc1	8%	4%	11%	14	-30%
Cc1cc(CCNC=O)c(C)c2c1oc1ccccc12	-1%	0%	5%	-24	-2%
Cc1ccc(C)c(Cn2c3ccccc3c3cnn(CC(=O)NCc4ccccc4)c(=O)c32)c1	x	23µM*	x	x	21µM*
CCOc1ccccc1C=NNC(=O)c1cccc2ccccc12	0%	-3%	12%	18	12%
Nc1c2c(nc3ccccc13)CCCC2	-1%	17µM*!	0%	-18	18µM*!
CC(=O)Oc1cc2c(cc1Cl)C(c1cccs1)CC1(CC(C)(C)NC(=S)N1)O2 (stereo not given)	-16%	8.2µM*	-16%	24	16µM*
Cc1c(OC(C)C(=O)NCC(O)c2ccccc2)ccc2c3c(c(=O)oc12)CCCC3 (stereo not given)	-14%	23µM*	-6%	-28	u
O=C(Nc1ccccc1C(=O)Nc1nnc(C(F)(F)F)s1)c1ccccc1Cl	10µM*	u	10µM*	-73*	16µM*

Screening data (PubChem BioAssay)
